Reference: the supplement of paper PMC10849652
About 7,900 targets were measured; listed, in parts, are those with a hit and a random draw of the rest. About 0.6% of all pairs of compound and target were hits.

What was measured:
Assay in all cases: log2 fold change, soluble protein after heating vs DMSO (PISA); higher = thermal stabilisation; K562 cells, 10 uM, 30 min; active = over 0.2 and 3.5 SD of the protein, either way, in both replicates (recomputed)
[1] = compound: CC[C@@H]1C(=O)N(C)c2cnc(Nc3ccc(C(=O)NC4CCN(C)CC4)cc3OC)nc2N1C1CCCC1
Method in brief: (§1)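 Aliquots of K562 cells (2×10^6 cells/mL) treated with 10 μM compound for 30 min were heated for 3 min over 48°C-58°C. After pooling and extraction in PBS with 0.5% NP-40 at 4°C, soluble protein from a 21,000xg, 90 min spin was quantified by TMTpro 16plex LC-MS/MS with channel sums equalised. Thermal stability is expressed against control samples, from duplicates, as a log2 fold change.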

volasertib = compound: CC[C@@H]1C(=O)N(C)c2cnc(Nc3ccc(C(=O)N[C@H]4CC[C@H](N5CCN(CC6CC6)CC5)CC4)cc3OC)nc2N1C(C)C [volasertib]
Method in brief: as §1

[2] = compound: CC[C@H](C)N1C=C(C2=C(C=C(C=C21)C3=CN=C(C=C3)N4CCNCC4)C(=O)NCC5=C(C=C(NC5=O)C)C)C
Method in brief: as §1

epoxomicin = compound: CC[C@H](C)[C@@H](C(=O)N[C@@H]([C@@H](C)O)C(=O)N[C@@H](CC(C)C)C(=O)[C@]1(CO1)C)NC(=O)[C@H]([C@@H](C)CC)N(C)C(=O)C [epoxomicin]
Method in brief: as §1

[3] = compound: CCn1c(C(=O)N(C2CC2)C2CC2)cc2c3c(ncn3C)c(Nc3cc(C)n(C)n3)nc21
Method in brief: as §1

[4] = compound: CCn1cc(-c2ccnc3[nH]c(-c4cccc(CN(C)C)c4)cc23)c(-c2ccc(NC(=O)N(C)C)cc2)n1
Method in brief: as §1

[5] = compound: CN(C)CC(=O)Nc1ccc2[nH]c(=O)c3ccccc3c2c1
Method in brief: as §1

rosiglitazone = compound: CN(CCOC1=CC=C(C=C1)C[C@H]2C(=O)NC(=O)S2)C3=CC=CC=N3 (racemic) [rosiglitazone]
Method in brief: as §1

[6] = compound: CN1C2=C(C3=C1C(=O)N(N=C3)CC4=CC(=CC=C4)N)SC(=C2)S(=O)C
Method in brief: as §1

[7] = compound: CN1CCC(CNc2ccc3ncc(-c4cccc(OC(F)(F)F)c4)n3n2)CC1
Method in brief: as §1

Measured: log2 fold change

RB1CC1 (UniProt Q8TDY2)
inactive: [1] 0.051 | volasertib -0.022 | [2] -0.086 | epoxomicin 0.063 | [3] -0.118 | [4] -0.07 | [5] -0.077 | rosiglitazone 0.01 | [6] 0.047 | [7] -0.116

RBM4 (UniProt Q9BWF3)
Chain of UniProt Q9BWF3 (Q9BWF3 whole entry, looked up): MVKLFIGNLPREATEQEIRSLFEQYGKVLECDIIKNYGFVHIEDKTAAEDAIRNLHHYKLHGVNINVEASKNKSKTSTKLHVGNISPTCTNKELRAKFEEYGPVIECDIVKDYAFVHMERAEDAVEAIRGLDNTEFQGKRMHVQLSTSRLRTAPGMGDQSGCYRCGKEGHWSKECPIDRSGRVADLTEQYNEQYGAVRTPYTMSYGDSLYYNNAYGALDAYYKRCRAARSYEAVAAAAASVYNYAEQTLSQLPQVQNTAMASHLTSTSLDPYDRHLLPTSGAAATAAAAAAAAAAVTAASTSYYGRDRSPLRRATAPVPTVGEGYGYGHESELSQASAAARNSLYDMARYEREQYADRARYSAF
inactive: [1] -0.043 | [2] 0.057 | epoxomicin -0.018 | [3] -0.079 | [4] 0.059 | [5] -0.024 | rosiglitazone -0.034 | [6] 0.129 | [7] -0.091
active: volasertib -0.3

RETSAT (UniProt Q6NUM9)
inactive: [1] -0.073 | volasertib -0.073 | [2] 0.024 | epoxomicin -0.003 | [3] -0.083 | [4] -0.012 | [5] 0.036 | rosiglitazone 0.042 | [6] -0.011 | [7] 0.053

RPS19 (UniProt P39019)
inactive: [1] 0.147 | volasertib 0.319 | [2] 0.008 | epoxomicin -0.115 | [3] 0.041 | [4] 0.091 | [5] -0.073 | rosiglitazone -0.063 | [6] 0.147 | [7] 0.121

RBM12 (UniProt Q9NTZ6)
Chain of UniProt Q9NTZ6 (Q9NTZ6 whole entry, looked up): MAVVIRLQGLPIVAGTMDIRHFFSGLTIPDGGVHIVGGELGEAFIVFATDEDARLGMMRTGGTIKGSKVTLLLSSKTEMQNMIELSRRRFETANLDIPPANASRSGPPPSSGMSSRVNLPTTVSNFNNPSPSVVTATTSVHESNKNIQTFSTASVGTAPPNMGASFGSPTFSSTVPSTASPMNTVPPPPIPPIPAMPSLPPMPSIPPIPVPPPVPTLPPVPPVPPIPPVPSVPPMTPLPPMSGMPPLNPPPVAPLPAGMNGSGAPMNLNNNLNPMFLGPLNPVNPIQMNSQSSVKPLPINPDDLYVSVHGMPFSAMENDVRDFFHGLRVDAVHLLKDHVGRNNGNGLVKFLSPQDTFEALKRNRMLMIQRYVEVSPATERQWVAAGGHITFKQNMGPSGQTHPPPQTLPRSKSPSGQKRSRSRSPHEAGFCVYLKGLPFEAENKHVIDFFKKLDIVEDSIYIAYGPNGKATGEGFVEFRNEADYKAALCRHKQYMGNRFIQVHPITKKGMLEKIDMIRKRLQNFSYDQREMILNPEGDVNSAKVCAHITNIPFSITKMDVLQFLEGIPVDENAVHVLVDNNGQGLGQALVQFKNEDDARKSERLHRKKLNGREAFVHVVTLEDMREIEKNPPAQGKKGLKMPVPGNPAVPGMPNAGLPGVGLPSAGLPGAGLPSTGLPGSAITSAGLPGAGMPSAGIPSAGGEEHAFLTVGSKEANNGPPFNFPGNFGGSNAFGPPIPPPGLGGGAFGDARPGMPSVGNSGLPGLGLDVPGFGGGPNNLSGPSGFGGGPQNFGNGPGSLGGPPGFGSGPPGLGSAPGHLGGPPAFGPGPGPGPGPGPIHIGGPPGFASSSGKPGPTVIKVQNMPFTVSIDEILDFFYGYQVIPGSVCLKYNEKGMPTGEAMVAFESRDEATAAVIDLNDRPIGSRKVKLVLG
inactive: [1] -0.181 | [2] 0.114 | epoxomicin 0.087 | [3] -0.08 | [4] -0.049 | [5] 0.053 | rosiglitazone 0.087 | [6] -0.033 | [7] -0.139
active: volasertib -0.437

RBM8A (UniProt Q9Y5S9)
inactive: [1] -0.051 | volasertib -0.041 | [2] 0.038 | epoxomicin 0.005 | [3] 0.021 | [4] 0.014 | [5] -0.037 | rosiglitazone -0.004 | [6] -0.035 | [7] 0.065

RHEB (UniProt Q15382)
inactive: [1] 0.038 | volasertib 0.013 | [2] -0.014 | epoxomicin 0.002 | [3] 0.022 | [4] 0.02 | [5] 0.016 | rosiglitazone 0.026 | [6] -0.068 | [7] -0.003

SAAL1 (UniProt Q96ER3)
Chain of UniProt Q96ER3 (Q96ER3 whole entry, looked up): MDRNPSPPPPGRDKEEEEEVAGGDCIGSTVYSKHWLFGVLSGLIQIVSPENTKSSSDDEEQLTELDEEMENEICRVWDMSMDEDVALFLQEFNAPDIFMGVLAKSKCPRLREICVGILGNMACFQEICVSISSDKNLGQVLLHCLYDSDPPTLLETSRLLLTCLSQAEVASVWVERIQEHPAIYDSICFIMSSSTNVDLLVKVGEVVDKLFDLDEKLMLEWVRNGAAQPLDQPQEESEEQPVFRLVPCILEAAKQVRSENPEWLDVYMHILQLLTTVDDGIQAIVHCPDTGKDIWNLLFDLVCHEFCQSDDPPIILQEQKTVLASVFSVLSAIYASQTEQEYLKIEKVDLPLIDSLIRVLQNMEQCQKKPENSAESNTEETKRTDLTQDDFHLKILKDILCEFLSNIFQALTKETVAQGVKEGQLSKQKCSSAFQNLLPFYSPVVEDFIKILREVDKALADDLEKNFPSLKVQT
active: volasertib -0.245
inactive: [1] -0.167 | [2] 0.001 | epoxomicin 0.025 | [3] -0.038 | [4] 0.025 | [5] -0.025 | rosiglitazone 0.051 | [6] -0.012 | [7] -0.219

ROR2 (UniProt Q01974)
inactive: [1] -0.107 | volasertib -0.123 | [2] 0.129 | epoxomicin 0.035 | [3] -0.012 | [4] -0.015 | [5] -0.01 | rosiglitazone 0.036 | [6] -0.069 | [7] -0.089

RIPK1 (UniProt Q13546)
active: volasertib -0.478
inactive: [1] -0.069 | [2] 0.12 | epoxomicin -0.01 | [3] -0.046 | [4] 0.041 | [5] 0.08 | rosiglitazone 0.111 | [6] 0.022 | [7] -0.099

SEC16A isoform 5 (UniProt O15027)
inactive: [1] -0.058 | volasertib -0.271 | [2] 0.051 | epoxomicin -0.04 | [3] -0.146 | [4] -0.048 | [5] 0.1 | rosiglitazone 0.06 | [6] 0.078 | [7] -0.047

RPP25L (UniProt Q8N5L8)
Chain of UniProt Q8N5L8 (Q8N5L8 whole entry, looked up): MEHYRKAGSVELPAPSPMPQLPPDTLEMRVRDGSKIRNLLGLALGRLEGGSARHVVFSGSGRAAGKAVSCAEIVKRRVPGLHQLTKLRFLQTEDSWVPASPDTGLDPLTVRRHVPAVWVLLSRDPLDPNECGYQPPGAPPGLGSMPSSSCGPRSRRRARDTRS
inactive: [1] 0.144 | volasertib 0.115 | [2] -0.042 | epoxomicin -0.04 | [3] -0.052 | [4] 0.059 | [5] -0.074 | rosiglitazone -0.093 | [6] 0.061 | [7] 0.058

RANBP2 (UniProt P49792)
inactive: [1] 0.058 | volasertib -0.006 | [2] -0.008 | epoxomicin 0 | [3] -0.063 | [4] 0.099 | [5] 0.026 | rosiglitazone 0.03 | [6] -0.033 | [7] -0.052

RPL38 (UniProt P63173)
inactive: [1] 0.076 | volasertib 0.187 | [2] 0.033 | epoxomicin -0.062 | [3] -0.022 | [4] -0.03 | [5] -0.02 | rosiglitazone -0.012 | [6] -0.004 | [7] 0.052

SEC23IP (UniProt Q9Y6Y8)
Chain of UniProt Q9Y6Y8 (Q9Y6Y8 whole entry, looked up): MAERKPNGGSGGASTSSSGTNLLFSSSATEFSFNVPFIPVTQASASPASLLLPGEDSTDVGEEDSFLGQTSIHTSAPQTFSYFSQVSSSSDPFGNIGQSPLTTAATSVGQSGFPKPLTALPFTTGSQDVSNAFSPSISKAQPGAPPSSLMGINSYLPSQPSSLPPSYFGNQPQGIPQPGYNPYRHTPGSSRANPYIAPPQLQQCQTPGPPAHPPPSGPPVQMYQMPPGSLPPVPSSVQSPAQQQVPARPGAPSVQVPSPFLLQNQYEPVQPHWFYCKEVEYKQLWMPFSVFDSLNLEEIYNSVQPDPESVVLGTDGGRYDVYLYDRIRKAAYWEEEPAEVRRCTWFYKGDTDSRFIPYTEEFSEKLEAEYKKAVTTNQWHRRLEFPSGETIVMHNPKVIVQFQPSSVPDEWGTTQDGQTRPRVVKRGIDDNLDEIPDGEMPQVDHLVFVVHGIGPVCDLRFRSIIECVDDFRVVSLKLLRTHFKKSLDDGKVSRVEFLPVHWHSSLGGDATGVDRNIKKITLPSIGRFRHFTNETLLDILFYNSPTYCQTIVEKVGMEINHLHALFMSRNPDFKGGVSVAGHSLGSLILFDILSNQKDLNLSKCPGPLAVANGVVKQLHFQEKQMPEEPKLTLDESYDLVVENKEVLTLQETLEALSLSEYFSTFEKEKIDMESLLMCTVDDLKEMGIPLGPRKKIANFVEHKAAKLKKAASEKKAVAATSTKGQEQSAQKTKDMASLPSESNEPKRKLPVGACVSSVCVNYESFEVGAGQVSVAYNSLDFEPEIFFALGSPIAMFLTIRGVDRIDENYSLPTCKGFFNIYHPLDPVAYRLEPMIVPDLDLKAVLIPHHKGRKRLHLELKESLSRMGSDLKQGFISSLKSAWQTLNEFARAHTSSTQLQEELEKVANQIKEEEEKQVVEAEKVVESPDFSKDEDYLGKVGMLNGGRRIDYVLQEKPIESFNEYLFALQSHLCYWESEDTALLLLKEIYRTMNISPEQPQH
inactive: [1] -0.069 | volasertib -0.005 | [2] 0.032 | epoxomicin -0.009 | [3] -0.101 | [4] -0.057 | [5] 0.012 | rosiglitazone 0.289 | [6] -0.008 | [7] -0.133

RPS14 (UniProt P62263)
inactive: [1] 0.043 | volasertib 0.362 | [2] 0.023 | epoxomicin -0.031 | [3] 0.015 | [4] 0.122 | [5] -0.066 | rosiglitazone -0.056 | [6] 0.095 | [7] 0.158

RCN3 (UniProt Q96D15)
inactive: [1] -0.033 | volasertib 0.053 | [2] -0.031 | epoxomicin -0.118 | [3] 0 | [4] -0.007 | [5] -0.019 | rosiglitazone 0.029 | [6] -0.03 | [7] -0.234

RNF187 (UniProt Q5TA31)
inactive: [1] 0.155 | volasertib 0.074 | [2] 0.061 | epoxomicin 0.15 | [3] -0.061 | [4] 0.002 | [5] 0.24 | rosiglitazone 0.004 | [6] -0.104 | [7] -0.073

RAB3GAP2 (UniProt Q9H2M9)
inactive: [1] -0.101 | volasertib -0.358 | [2] 0.044 | epoxomicin 0.022 | [3] -0.041 | [4] 0.088 | [5] 0.04 | rosiglitazone 0.053 | [6] 0.133 | [7] -0.132

SART3, A0A499FI31
active: volasertib -0.557
inactive: [1] -0.235 | [2] 0.061 | epoxomicin 0.065 | [3] -0.008 | [4] -0.017 | [5] 0.017 | rosiglitazone 0.038 | [6] -0.056 | [7] -0.211

SETMAR (UniProt Q53H47)
Chain of UniProt Q53H47 (Q53H47 whole entry, looked up): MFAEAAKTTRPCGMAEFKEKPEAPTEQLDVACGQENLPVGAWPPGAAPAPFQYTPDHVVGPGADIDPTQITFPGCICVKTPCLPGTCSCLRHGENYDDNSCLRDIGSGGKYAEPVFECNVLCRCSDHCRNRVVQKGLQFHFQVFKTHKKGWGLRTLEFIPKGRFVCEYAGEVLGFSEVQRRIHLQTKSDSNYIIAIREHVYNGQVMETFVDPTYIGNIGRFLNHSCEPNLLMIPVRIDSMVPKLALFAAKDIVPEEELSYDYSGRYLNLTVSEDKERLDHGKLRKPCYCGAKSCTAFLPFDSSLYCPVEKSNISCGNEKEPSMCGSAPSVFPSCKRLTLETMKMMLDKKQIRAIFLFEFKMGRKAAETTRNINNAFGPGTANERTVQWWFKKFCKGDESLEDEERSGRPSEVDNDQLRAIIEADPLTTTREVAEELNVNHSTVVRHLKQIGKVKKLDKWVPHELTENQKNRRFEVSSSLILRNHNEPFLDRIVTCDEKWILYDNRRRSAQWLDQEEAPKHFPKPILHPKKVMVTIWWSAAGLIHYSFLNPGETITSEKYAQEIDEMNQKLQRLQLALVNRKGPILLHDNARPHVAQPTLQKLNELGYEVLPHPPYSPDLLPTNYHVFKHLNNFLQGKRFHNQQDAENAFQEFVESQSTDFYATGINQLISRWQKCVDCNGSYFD
inactive: [1] -0.071 | volasertib -0.045 | [2] 0.058 | epoxomicin 0.045 | [3] -0.047 | [4] 0.015 | [5] 0.012 | rosiglitazone 0.005 | [6] -0.045 | [7] 0.108

SETD3 (UniProt Q86TU7)
Chain of UniProt Q86TU7 (Q86TU7 whole entry, looked up): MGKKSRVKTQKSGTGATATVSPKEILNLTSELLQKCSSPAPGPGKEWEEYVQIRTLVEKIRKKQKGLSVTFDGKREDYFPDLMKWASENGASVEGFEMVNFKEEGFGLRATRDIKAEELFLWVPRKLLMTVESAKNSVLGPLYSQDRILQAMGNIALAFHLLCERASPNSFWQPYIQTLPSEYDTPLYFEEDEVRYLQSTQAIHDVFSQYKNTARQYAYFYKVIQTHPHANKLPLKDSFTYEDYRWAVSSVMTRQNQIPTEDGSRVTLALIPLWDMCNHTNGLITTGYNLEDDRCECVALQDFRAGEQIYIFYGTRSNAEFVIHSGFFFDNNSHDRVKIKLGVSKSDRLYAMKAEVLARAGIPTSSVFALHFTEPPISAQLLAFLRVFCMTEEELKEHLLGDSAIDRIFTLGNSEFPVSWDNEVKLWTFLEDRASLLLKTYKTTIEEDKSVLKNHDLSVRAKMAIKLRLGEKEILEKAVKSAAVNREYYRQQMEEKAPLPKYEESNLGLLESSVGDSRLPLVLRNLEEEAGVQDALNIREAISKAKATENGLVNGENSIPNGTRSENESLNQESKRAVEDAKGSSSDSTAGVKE
inactive: [1] -0.017 | volasertib -0.018 | [2] 0.055 | epoxomicin -0.024 | [3] -0.004 | [4] -0.002 | [5] -0.02 | rosiglitazone 0.015 | [6] -0.056 | [7] 0.06

RSRC1 (UniProt Q96IZ7)
inactive: [1] 0.01 | volasertib 0.056 | [2] -0.041 | epoxomicin 0.083 | [3] 0.022 | [4] -0.021 | [5] -0.005 | rosiglitazone 0.002 | [6] -0.01 | [7] -0.062

RAB5IF isoform 5 (UniProt Q9BUV8)
Chain of UniProt Q9BUV8 (Q9BUV8 whole entry, looked up): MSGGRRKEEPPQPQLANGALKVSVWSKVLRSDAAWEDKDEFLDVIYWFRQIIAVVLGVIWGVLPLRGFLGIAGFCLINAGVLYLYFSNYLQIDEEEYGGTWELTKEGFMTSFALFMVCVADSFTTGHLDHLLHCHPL
inactive: [1] -0.025 | volasertib 0.036 | [2] -0.129 | epoxomicin 0.017 | [3] 0.011 | [4] -0.056 | [5] -0.031 | rosiglitazone 0.028 | [6] 0.003 | [7] 0.092

SACM1L (UniProt Q9NTJ5)
active: volasertib -0.534
inactive: [1] -0.193 | [2] -0.001 | epoxomicin 0.019 | [3] 0.029 | [4] -0.019 | [5] 0.033 | rosiglitazone 0.021 | [6] -0.076 | [7] 0.031

RAD51 (UniProt Q06609)
Chain of UniProt Q06609 (Q06609 whole entry, looked up): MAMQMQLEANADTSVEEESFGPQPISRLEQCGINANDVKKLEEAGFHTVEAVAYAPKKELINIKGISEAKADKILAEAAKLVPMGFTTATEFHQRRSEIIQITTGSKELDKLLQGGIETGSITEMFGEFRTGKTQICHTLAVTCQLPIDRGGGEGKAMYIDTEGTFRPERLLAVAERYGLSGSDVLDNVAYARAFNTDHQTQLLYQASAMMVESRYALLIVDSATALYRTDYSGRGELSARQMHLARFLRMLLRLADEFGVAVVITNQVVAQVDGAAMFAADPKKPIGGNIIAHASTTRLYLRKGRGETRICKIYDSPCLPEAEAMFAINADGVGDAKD
inactive: [1] 0.013 | volasertib 0.113 | [2] 0.026 | epoxomicin 0.157 | [3] -0.029 | [4] -0.011 | [5] -0.024 | rosiglitazone -0.016 | [6] -0.075 | [7] 0.051

SLC19A1 (UniProt P41440)
inactive: [1] 0.08 | volasertib 0.078 | [2] -0.062 | epoxomicin 0.087 | [3] 0.019 | [4] -0.047 | [5] 0.003 | rosiglitazone 0.019 | [6] -0.109 | [7] 0.172

SLBP (UniProt Q14493)
Chain of UniProt Q14493 (Q14493 whole entry, looked up): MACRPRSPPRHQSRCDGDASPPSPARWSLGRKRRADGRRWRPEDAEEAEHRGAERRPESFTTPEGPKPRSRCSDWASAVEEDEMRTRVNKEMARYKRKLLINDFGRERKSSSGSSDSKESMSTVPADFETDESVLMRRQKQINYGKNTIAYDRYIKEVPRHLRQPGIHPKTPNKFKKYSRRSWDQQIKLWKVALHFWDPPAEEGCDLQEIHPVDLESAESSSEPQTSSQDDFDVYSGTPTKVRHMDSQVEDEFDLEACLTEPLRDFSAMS
active: [7] -0.291
inactive: [1] -0.052 | volasertib -0.034 | [2] 0.013 | epoxomicin 0.127 | [3] -0.03 | [4] 0 | [5] -0.003 | rosiglitazone -0.048 | [6] 0.113

RAB33B (UniProt Q9H082)
inactive: [1] -0.016 | volasertib -0.014 | [2] -0.04 | epoxomicin -0.009 | [3] -0.005 | [4] 0.09 | [5] -0.031 | rosiglitazone 0.033 | [6] -0.067 | [7] -0.006

RABGAP1L isoform 3 (UniProt Q5R372)
inactive: [1] -0.046 | volasertib -0.107 | [2] 0.053 | epoxomicin 0.08 | [3] -0.028 | [4] -0.034 | [5] -0.011 | rosiglitazone -0.026 | [6] 0.02 | [7] 0.025
